In PubChem BioAssay AID1159580 (chemical genetic matrix, 2015):
Screen size: about 5,500 compounds; about 2,000 (36%) were called active. About 18% were inconclusive and are not listed. Cut-off read from the data, not from the text of the source: active = normalized growth mostly below about 0.91 (no sharp cut-off); inconclusive = no clear call, values can overlap the other calls; inactive = mostly above about 0.92. The list shows a part of the results.

Test: chemical genetic growth profiling, strain panel (AID 1159580);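 note: tested at 20 µM; growth read once vehicle control cultures reached saturation at 30 °C; 1 = growth at the plate median or of vehicle wells; lower values mean less growth of the strain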
Settings: S. cerevisiae deletion strains, growth OD

Measured: normalized growth

OCc1cc(C(O)CNCCCCCCOCCCCc2ccccc2)ccc1O (centres undefined)
inactive: locus YAL040C, strain CLN3, hits give low values 1.07 | locus YCL061C, strain MRC1 (second series), hits give low values 1.01 | locus YDR150W, strain NUM1, hits give low values 1.01 | locus YDR363W, strain ESC2, hits give low values 0.995 | locus YER002W, strain NOP16, hits give low values 1.02 | locus YMR263W, strain SAP30, hits give low values 1.01 | locus YMR307W, strain GAS1, hits give low values 0.992 | locus YNL175C, strain NOP13, hits give low values 1.01 | locus YNL197C, strain WHI3, hits give low values 1.01 | locus YNL224C, strain SQS1, hits give low values 1.01 | locus YOR083W, strain WHI5 (second series), hits give low values 1.01 | locus YPL055C, strain LGE1, hits give low values 0.983 | locus YPL241C, strain CIN2, hits give low values 0.997

N/C(Cn1ccc(C(F)(F)F)n1)=N/OS(=O)(=O)c1cccc(Cl)c1Cl
inactive: locus YAR019C, strain CDC15, hits give low values 0.979 | locus YBL105C, strain PKC1, hits give low values 0.989 | locus YBR135W, strain CKS1, hits give low values 0.977 | locus YBR136W, strain MEC1, hits give low values 0.985 | locus YBR160W, strain CDC28, hits give low values 0.972 | locus YDL017W, strain CDC7, hits give low values 0.994 | locus YDL028C, strain MPS1, hits give low values 0.985 | locus YDL101C, strain DUN1, hits give low values 0.989 | locus YDL108W, strain KIN28, hits give low values 0.98 | locus YDL132W, strain cdc53, hits give low values 0.983 | locus YDL214C, strain PRR2, hits give low values 1.01 | locus YDR052C, strain DBF4, hits give low values 0.986 | locus YDR054C, strain cdc34, hits give low values 0.975 | locus YDR226W, strain ADK1, hits give low values 0.987 | locus YDR477W, strain SNF1, hits give low values 0.993 | locus YER123W, strain YCK3, hits give low values 0.989 | locus YER133W, strain GLC7, hits give low values 0.995 | locus YFL009W, strain cdc4, hits give low values 0.988 | locus YFL029C, strain CAK1, hits give low values 0.979 | locus YFR003C, strain YPI1, hits give low values 0.985 | locus YFR019W, strain FAB1, hits give low values 1 | locus YFR028C, strain CDC14, hits give low values 0.98 | locus YGR040W, strain KSS1, hits give low values 0.983 | locus YGR052W, strain FMP48, hits give low values 1.09 | locus YGR092W, strain DBF2, hits give low values 0.974 | locus YHR030C, strain SLT2, hits give low values 1.07 | locus YHR079C, strain IRE1, hits give low values 1.05 | locus YHR082C, strain KSP1, hits give low values 1.11 | locus YHR205W, strain SCH9, hits give low values 1.02 | locus YIL147C, strain SLN1, hits give low values 0.987 | locus YJL095W, strain BCK1, hits give low values 1.08 | locus YJL128C, strain PBS2, hits give low values 0.988 | locus YJL157C, strain FAR1, hits give low values 1 | locus YJR016C, strain ILV3, hits give low values 0.989 | locus YJR066W, strain TOR1 (second series), hits give low values 0.982 | locus YJR066W, strain TOR1, hits give low values 1.12 | locus YKL048C, strain ELM1, hits give low values 0.984 | locus YKL067W, strain YNK1, hits give low values 0.994 | locus YKL101W, strain HSL1, hits give low values 1.01 | locus YKL193C, strain SDS22, hits give low values 0.983 | locus YKL203C, strain TOR2, hits give low values 1.06 | locus YLR113W, strain HOG1, hits give low values 1.04 | locus YLR133W, strain CKI1, hits give low values 1.01 | locus YLR403W, strain SFP1, hits give low values 0.992 | locus YML070W, strain DAK1, hits give low values 1 | locus YMR001C, strain CDC5, hits give low values 0.983 | locus YMR205C, strain PFK2 (second series), hits give low values 1 | locus YMR277W, strain FCP1, hits give low values 0.991 | locus YNL006W, strain LST8, hits give low values 0.99 | locus YNL020C, strain ARK1, hits give low values 1.01 | locus YNL161W, strain CBK1, hits give low values 0.981 | locus YNL183C, strain NPR1, hits give low values 1.06 | locus YNL207W, strain RIO2, hits give low values 0.977 | locus YNL222W, strain SSU72, hits give low values 0.977 | locus YNL307C, strain MCK1 (second series), hits give low values 0.997 | locus YOL078W, strain AVO1, hits give low values 0.986 | locus YOL136C, strain PFK27, hits give low values 1.02 | locus YOR061W, strain CKA2, hits give low values 1.01 | locus YOR119C, strain RIO1, hits give low values 1.04 | locus YOR231W, strain MKK1, hits give low values 1.01 | locus YOR329C, strain SCD5, hits give low values 0.992 | locus YPL031C, strain PHO85, hits give low values 0.998 | locus YPL153C, strain RAD53, hits give low values 0.987 | locus YPL204W, strain HRR25, hits give low values 0.989 | locus YPL209C, strain IPL1, hits give low values 0.978 | locus YPL256C, strain CLN2, hits give low values 1.03 | locus YPR025C, strain CCL1, hits give low values 0.978 | locus YPR106W, strain ISR1, hits give low values 0.992 | locus YPR111W, strain DBF20, hits give low values 0.976 | strain NNK1, hits give low values 0.998 | strain TSCII, hits give low values 0.986
